“And” between values parts separate entries of the source, which are not always exact repeats. Identical values can stand only once. Records with an inconclusive call do not appear. The source made the active and inactive calls. Unless noted, the call rests on the fitted dose curve.
Key:
[1] = target: Androgen receptor (Homo sapiens) (UniProt P10275); test: qHTS assay for small molecule agonists of androgen receptor signaling (AID 588515; active means well fitted curve in the direction sought with a large enough effect in the signal ratio, with a control signal flat; the % refers to the signal ratio; further: on the % scale 0 is the no-effect control and ±100 the full control effect); conditions: AR-UAS-bla HEK293, beta-lactamase ratio, agonist 16 h; activation: active compounds read high
Androgen receptor (Homo sapiens), sequence (P10275 whole entry, looked up): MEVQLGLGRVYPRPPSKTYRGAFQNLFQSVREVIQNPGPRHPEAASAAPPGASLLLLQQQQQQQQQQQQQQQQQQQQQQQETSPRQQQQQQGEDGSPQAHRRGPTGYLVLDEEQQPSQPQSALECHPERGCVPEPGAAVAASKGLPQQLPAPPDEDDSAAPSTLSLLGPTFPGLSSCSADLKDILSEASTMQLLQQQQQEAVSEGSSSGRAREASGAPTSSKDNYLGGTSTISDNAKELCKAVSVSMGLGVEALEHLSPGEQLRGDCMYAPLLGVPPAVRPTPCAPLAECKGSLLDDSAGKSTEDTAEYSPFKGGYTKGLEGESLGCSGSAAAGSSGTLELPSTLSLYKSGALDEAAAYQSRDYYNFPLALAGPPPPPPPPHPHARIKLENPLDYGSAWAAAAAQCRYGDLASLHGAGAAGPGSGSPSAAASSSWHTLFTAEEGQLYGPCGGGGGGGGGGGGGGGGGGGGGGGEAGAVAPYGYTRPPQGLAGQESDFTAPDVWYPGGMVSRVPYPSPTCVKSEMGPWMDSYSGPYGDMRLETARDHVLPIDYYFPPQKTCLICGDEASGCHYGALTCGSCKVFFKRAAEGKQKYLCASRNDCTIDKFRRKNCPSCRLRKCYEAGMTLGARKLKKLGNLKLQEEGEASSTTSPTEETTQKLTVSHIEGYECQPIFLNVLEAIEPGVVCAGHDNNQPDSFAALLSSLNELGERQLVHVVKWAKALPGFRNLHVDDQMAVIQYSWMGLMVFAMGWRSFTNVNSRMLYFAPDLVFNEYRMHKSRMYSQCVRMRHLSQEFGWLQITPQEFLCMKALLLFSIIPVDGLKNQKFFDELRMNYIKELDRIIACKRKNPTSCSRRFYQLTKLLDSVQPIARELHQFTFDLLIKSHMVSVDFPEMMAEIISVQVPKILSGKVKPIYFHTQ
Outline: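 EC50 and efficacy came from Hill fits of titrations (up to 92 uM) normalized to 30 nM R1881 as 100% and DMSO as 0%. Compound exposure was 16 h at 37 C on AR-UAS-bla HEK293 cells, with a 405/460/530 nm CCF4 fluorescence read.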

[2] = target: Glucocorticoid receptor (Homo sapiens) (UniProt P04150); test: qHTS assay for small molecule agonists of glucocorticoid receptor signaling (AID 588532; active means well fitted curve in the direction sought with a large enough effect in the signal ratio, with a control signal flat; the % refers to the signal ratio;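 further: 100% = dexamethasone at 0.1 µM and 0% = DMSO only wells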); conditions: HeLa MMTV-bla, beta-lactamase ratio, agonist, 18 h; active compounds read high; percent of dexamethasone control, DMSO zero
Glucocorticoid receptor (Homo sapiens), sequence (P04150 whole entry, looked up): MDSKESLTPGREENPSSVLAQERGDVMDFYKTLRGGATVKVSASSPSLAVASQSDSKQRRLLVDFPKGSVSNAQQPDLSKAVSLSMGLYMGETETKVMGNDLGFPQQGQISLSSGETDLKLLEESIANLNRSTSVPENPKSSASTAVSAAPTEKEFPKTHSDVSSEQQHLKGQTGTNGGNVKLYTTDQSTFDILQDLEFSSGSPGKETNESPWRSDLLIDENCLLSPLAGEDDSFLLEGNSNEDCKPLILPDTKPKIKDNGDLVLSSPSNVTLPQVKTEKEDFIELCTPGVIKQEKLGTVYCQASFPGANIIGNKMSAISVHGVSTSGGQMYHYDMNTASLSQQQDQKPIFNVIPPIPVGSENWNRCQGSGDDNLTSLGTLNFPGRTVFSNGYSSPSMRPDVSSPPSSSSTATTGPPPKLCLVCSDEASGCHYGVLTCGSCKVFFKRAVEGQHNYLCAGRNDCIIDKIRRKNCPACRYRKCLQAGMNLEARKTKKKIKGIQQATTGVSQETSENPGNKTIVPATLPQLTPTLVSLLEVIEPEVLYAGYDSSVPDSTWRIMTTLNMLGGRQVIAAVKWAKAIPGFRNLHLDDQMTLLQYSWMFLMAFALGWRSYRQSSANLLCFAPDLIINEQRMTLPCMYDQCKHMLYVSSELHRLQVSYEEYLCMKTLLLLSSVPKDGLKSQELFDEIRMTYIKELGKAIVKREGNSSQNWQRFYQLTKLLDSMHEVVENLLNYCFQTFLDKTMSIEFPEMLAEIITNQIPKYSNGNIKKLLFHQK
Outline: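 MMTV-bla HeLa, beta-lactamase reporter; medium with 1% charcoal/dextran-stripped FBS; cpds up to 92 uM, 18 h, 37 C; CCF4 readout 460/530 nm; Hill fit → EC50, efficacy vs 0.1 uM dexamethasone = 100%.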

[3] = target: Peroxisome proliferator-activated receptor gamma (Homo sapiens) (UniProt P37231); test: qHTS assay for small molecule antagonists of peroxisome proliferator-activated receptor gamma signaling (AID 588537; active means well fitted inhibition curve with a large enough effect in the signal ratio, with a control signal flat, not every such curve was filed as active; the % refers to the signal ratio;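 further: reporter cells co-stimulated with 50 nM rosiglitazone agonist during compound treatment; % of control where 0% means no effect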)
Peroxisome proliferator-activated receptor gamma (Homo sapiens), sequence (P37231 whole entry, looked up): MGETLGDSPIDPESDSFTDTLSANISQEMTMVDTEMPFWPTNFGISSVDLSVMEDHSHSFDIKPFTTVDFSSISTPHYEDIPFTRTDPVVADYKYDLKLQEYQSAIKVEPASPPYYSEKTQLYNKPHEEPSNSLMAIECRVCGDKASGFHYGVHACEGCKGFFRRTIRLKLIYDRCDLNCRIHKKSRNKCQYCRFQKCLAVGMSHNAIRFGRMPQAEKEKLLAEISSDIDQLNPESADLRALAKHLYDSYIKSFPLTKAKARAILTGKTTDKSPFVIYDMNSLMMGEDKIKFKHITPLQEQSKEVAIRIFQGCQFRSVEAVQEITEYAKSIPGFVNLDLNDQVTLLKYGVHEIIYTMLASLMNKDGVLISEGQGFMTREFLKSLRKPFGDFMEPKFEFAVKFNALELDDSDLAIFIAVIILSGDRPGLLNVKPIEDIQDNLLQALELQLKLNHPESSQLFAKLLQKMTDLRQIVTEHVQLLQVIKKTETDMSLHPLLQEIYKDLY
Outline: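 PPAR-gamma-UAS-bla HEK293 cells (3000/well, 1% charcoal/dextran-stripped FBS) were preincubated 6-6.5 h at 37 C, given titrated compounds, then stimulated with 50 nM rosiglitazone for 16 h. Beta-lactamase activity was read with CCF4 dye; IC50 came from Hill fits.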

[4] = target: Thyroid hormone receptor beta (Homo sapiens) (UniProt P10828); test: qHTS assay for small molecule antagonists of thyroid hormone receptor beta signaling (AID 588547; active means well fitted inhibition curve with a large enough effect in the signal ratio, with a control signal flat, not every such curve was filed as active; the % refers to the signal ratio;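 further: cells stimulated with 0.4 nM T3 agonist during compound exposure; series mostly up to about 77 µM; on the % scale 0 is the no-effect control and ±100 the full control effect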); conditions: TR-UAS-bla HEK293, beta-lactamase ratio, antagonist mode, 18 h
Thyroid hormone receptor beta (Homo sapiens), sequence (P10828 whole entry, looked up): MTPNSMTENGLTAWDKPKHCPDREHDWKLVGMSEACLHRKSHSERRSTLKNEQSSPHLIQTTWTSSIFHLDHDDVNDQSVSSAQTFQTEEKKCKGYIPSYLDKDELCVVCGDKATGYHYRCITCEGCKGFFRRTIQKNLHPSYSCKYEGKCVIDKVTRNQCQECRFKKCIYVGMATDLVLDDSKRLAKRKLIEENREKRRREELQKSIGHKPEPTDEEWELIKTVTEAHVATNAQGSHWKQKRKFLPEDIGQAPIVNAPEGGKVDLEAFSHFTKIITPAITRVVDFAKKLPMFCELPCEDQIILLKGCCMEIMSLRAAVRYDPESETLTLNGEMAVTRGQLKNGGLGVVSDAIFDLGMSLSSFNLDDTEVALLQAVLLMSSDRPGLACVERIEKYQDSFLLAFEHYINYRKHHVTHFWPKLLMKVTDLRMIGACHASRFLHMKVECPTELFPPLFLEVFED
Outline: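 TR-UAS-bla GripTite HEK293 cells in 2% charcoal/dextran FBS medium were preincubated 4 h at 37 C, given compound (0.59 nM to 92 uM) plus 0.4 nM T3 (final) for 18 h, then CCF4 for 2 h at RT; Hill fit gave IC50.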

[5] = qHTS assay for small molecule agonists of the antioxidant response element (ARE) signaling pathway (AID 651741; active means well fitted activation curve with a large enough effect in the signal ratio; the % refers to the signal ratio; further: potency means the concentration at half of the fitted maximal effect; on activation: % of control where 0% means no effect)
Outline: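 ARE-bla HepG2 cells (beta-lactamase reporter under ARE control) were plated at 2,000 cells/well, preincubated 5 h at 37 C/5% CO2, then treated with DMSO-dissolved compounds for 16 h at 37 C; LiveBLAzer B/G FRET substrate added, fluorescence read after 2 h at room temperature.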

[6] = target: Bile acid receptor (Homo sapiens) (UniProt Q96RI1); test: qHTS assay for small molecule antagonists of farnesoid X receptor signaling (AID 588526); further: on the % scale 0 is the no-effect control and ±100 the full control effect
Bile acid receptor (Homo sapiens), sequence (Q96RI1 whole entry, looked up): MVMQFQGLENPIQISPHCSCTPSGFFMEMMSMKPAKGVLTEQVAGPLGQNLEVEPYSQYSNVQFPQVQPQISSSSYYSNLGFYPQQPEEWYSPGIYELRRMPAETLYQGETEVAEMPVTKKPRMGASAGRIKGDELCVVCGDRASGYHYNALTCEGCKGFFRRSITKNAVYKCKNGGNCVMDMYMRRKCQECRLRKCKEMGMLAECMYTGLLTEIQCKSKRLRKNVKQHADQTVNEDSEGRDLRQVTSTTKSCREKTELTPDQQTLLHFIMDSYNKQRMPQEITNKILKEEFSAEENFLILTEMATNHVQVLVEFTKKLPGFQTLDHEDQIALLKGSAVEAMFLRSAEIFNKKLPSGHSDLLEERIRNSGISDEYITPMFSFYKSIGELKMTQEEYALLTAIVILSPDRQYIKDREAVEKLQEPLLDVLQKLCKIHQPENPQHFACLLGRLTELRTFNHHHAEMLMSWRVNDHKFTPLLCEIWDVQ
Outline: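 Concentration-response titrations were fitted to the Hill equation for half-maximal inhibition and maximal response, with data normalised to 50 uM chenodeoxycholic acid and DMSO control wells. Cells: FXR-UAS-bla HEK293T, dialyzed FBS.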

[7] = target: Peroxisome proliferator-activated receptor gamma (Homo sapiens) (UniProt P37231); test: qHTS assay for small molecule agonists of peroxisome proliferator-activated receptor gamma signaling (AID 588536; active means well fitted curve in the direction sought with a large enough effect in the signal ratio, with a control signal flat, not every such curve was filed as active; the % refers to the signal ratio;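 further: 0% = DMSO basal wells and 100% = rosiglitazone at 2 µM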)
Outline: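 HEK293 UAS-bla reporter line, 1% charcoal/dextran FBS; titration, 16 h, 37 C; CCF4 loading 2 h RT; fluorescence 460/530 nm. Normalized to rosiglitazone 2 uM = 100%, DMSO = 0%.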

Nc1cc(Cl)c(O)c(Cl)c1
inactive: activation [1] -4.43% | activation [2] 16.9% | Potency [3]

CC1=CC(=O)CC(C)(C)C1
inactive: activation [2] -9.62% | Potency [3] | activity change % (negative = inhibition) [4] 1.58%

NC(=O)Cc1cccc2ccccc12
inactive: activation [2] -1.98% | Potency [3] | Potency [5]

COC(=O)CCSCCC(=O)OC
inactive: Potency [6] | activation [2] 8.88%

CCOC(=O)[C@H](C)Oc1ccc(Oc2nc3ccc(Cl)cc3o2)cc1
inactive: Potency [6] | Potency [3] | activity change % (negative = inhibition) [4] -0.0371%

CC(C)(N=C=O)c1cccc(C(C)(C)N=C=O)c1
inactive: activation [2] 9.9% | activity change % (negative = inhibition) [4] -9.67% | Potency [5]

CCCCCCCCCCCCCCCO
inactive: Potency [6] | outcome [7] | Potency [3] | activity change % (negative = inhibition) [4] 4.44%

Oc1ccc(C(c2ccc(O)cc2)C(Cl)(Cl)Cl)cc1
active: Potency [5] 54.5 µM
inactive: Potency [6] | activity change % (negative = inhibition) [4] -14.4%

CC(=O)c1c(C)c([N+](=O)[O-])c(C(C)(C)C)c([N+](=O)[O-])c1C
inactive: activation [2] 3.65% | outcome [7] | Potency [3] | activity change % (negative = inhibition) [4] 11%

CCOc1ccc(NC(=O)OC(C)C)cc1OCC
inactive: Potency [6] | activation [2] -6.81% | Potency [3] | activity change % (negative = inhibition) [4] -11% | Potency [5]

CCCCCCC(O)CCCCCCCCCCC(=O)O (stereo not drawn)
inactive: Potency [6] | activation [2] -3.25% | Potency [3] | activity change % (negative = inhibition) [4] -5.14%

O=C(O)CCCCCCC(=O)O
inactive: Potency [6] | activation [2] -13.8% | outcome [7] | Potency [3]

CCOC(=O)NCCOc1ccc(Oc2ccccc2)cc1
active: Potency [5] 30.6 µM
inactive: Potency [6] | outcome [7]

C=C(C)C(=O)OCC(CC)(COC(=O)C(=C)C)COC(=O)C(=C)C
inactive: Potency [6] | outcome [7] | Potency [3] | Potency [5]

CCC(C)OC(=O)N1CCCCC1CCO (stereo not drawn)
inactive: Potency [6] | outcome [7] | Potency [3] | activity change % (negative = inhibition) [4] -6.45% | Potency [5]

CCCCCCOCCOCCO
inactive: activation [2] -12.5% | outcome [7] | Potency [3] | activity change % (negative = inhibition) [4] -6.1%

CCOC(=O)C(C)Oc1ccc(Oc2nc3ccc(Cl)cc3o2)cc1 (stereo not drawn)
inactive: activation [2] 19.6% | Potency [3]

CCCCCCCC[Si](OCC)(OCC)OCC
inactive: activation [2] -8.51% | outcome [7] | activity change % (negative = inhibition) [4] 3.89% | Potency [5]

CCCCCCCCCCCCc1ccccc1
inactive: Potency [6] | outcome [7] | Potency [5]

CS(C)=O
inactive: activation [2] -5.87% | outcome [7] | Potency [3] | activity change % (negative = inhibition) [4] -25.7%

CC(C)(C)c1ccc(C(=O)O)cc1
inactive: activation [2] -3.04% | activity change % (negative = inhibition) [4] 0.292%

CC(COc1ccc(C(C)(C)C)cc1)OS(=O)OCCCl (stereo not drawn)
active: Potency [5] 27.3 µM
inactive: Potency [6] | activity change % (negative = inhibition) [4] -14.9%

C=CC(=O)OCCOc1ccccc1
inactive: activation [2] -7.33% | outcome [7] | Potency [3] | activity change % (negative = inhibition) [4] -3.52%

CCCCCCCC/C=C\CCCCCCCCO
inactive: activation [2] -0.954% | outcome [7] | Potency [3] | activity change % (negative = inhibition) [4] -5.71% | Potency [5]

CCCCCCC(C)(C)S
inactive: Potency [6] | activation [2] -11% | outcome [7] | Potency [3]

COc1cc(Cl)c(OC)cc1N
inactive: activation [2] -0.0557% | outcome [7] | Potency [3]

CCCCCCCC/C=C\CCCCCCCC(=O)OC
inactive: activation [2] -1.79% | outcome [7] | Potency [3]

CCCC[O][Al]([O]CCCC)[O]CCCC
inactive: Potency [6] | outcome [7] | Potency [3] | Potency [5]

CC(C)C(=O)OC(=O)C(C)C
inactive: activation [2] -15% | activity change % (negative = inhibition) [4] 8.71%

CCCCC(CC)COC(C)=O (stereo not drawn)
inactive: activation [2] -0.969% | Potency [3] | Potency [5]

CN(C)CCOCCN(C)C
inactive: Potency [6] | activation [2] 11.4% | outcome [7] | activity change % (negative = inhibition) [4] -4.05%

COC(OC)(C(=O)c1ccccc1)c1ccccc1
inactive: activation [2] -8.93% | outcome [7] | Potency [3] | activity change % (negative = inhibition) [4] -4.01%

CCC(O)OCCCOC (stereo not drawn)
inactive: activation [2] -7.43% | outcome [7] | activity change % (negative = inhibition) [4] -6.47% | Potency [5]

CC(C)(C)[C@H](O)[C@H](Cc1ccc(Cl)cc1)n1cncn1
inactive: activation [2] -0.93% | outcome [7] | Potency [3] | activity change % (negative = inhibition) [4] -7.84% and -5.42%

C=CCCCCCCCCCC
inactive: activation [2] -14.2% | outcome [7] | Potency [5]

O=C(c1ccccc1)c1ccc(O)c(O)c1O
inactive: activation [2] -16.3%

Reference: PubChem BioAssay (NCATS)
